These results are taken from PubChem BioAssay (EPA / NIEHS).

Several values for one entry are separate records, joined by “and”; a condition that tells them apart may be missing. Equal entries are not always repeated. Results filed as inconclusive are left out. The source holds several records for some structures; these can differ, active in one and inactive in another. Activity calls are given as the source filed them. The calls were made as follows, unless noted: active = hit-call score of the fitted dose curve at least 0.9, where 1 is the maximum; inactive = score below 0.9.

Read-out in assay [1]: Monokine induced gamma interferon (MIG), CXCL9 (gene 4283)
In words: BSK_3C_MIG: BioMAP Diversity Plus: 3C Assay for Monokine induced gamma interferon (MIG) Biomarker Activity (AID 2283021).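 As to AC50: MIG protein level measured by immunoassay in the treated endothelial cultures.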 The following applies: primary human endothelial cells (HUVEC); actives raise or lower the signal. A digest of the protocol: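 HUVEC primary endothelial cultures dosed with chemical; MIG quantified by ELISA at 24 h. Data fitted bidirectionally against DMSO control, with parallel SRB total-protein staining for cytotoxicity.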

In assay [2] the target is human Vitamin D Receptor (VDR), VDR (gene 7421) (UniProt P11473). In words: ATG_VDR_TRANS: Attagene TRANS-FACTORIAL HepG2 Assay for human Vitamin D Receptor (VDR) (AID 2283022; active = hit-call score of the fitted dose curve at least 0.9, where 1 is the maximum). A digest of the protocol:
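HepG2 cells were transiently transfected with GAL4-UAS reporter units and a chimeric VDR-Gal4 construct, then dosed for 24 hours. Reporter mRNA was quantified by RT-PCR, fluorescent labeling, HpaI digestion and capillary electrophoresis; gain of signal analysed vs DMSO.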

Assay [3] is described as follows: BSK_3C_SRB: Viability Assessment in the BioMAP Diversity Plus: 3C Assay (AID 2283023).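 Also: fitted both ways against DMSO so a hit may be signal rise or drop.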 The following applies: primary human endothelial cells (HUVEC). A digest of the protocol: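 Human umbilical vein endothelial cells in the 3C system, treated 24 h. Total protein measured by 0.1% sulforhodamine B staining after 10% TCA fixation, read at 560 nm; bidirectional fit versus DMSO.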

Read-out in assay [4]: Matrix Metallopeptidase 1 (MMP1), MMP1 (gene 4312)
Put plainly: BSK_BE3C_MMP1: BioMAP Diversity Plus: BE3C Assay for Matrix Metallopeptidase 1 (MMP1) Biomarker Activity (AID 2283024). Conditions: primary human bronchial epithelial cells; actives raise or lower the signal. A digest of the protocol:
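Human primary bronchial epithelial cells (BE3C system) dosed for 24 h; MMP-1 quantified by ELISA. Bidirectional fit against DMSO; cytotoxicity tracked in parallel cultures by SRB total-protein staining.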

The nature of assay [5]: BSK_3C_Vis: BioMAP Diversity Plus: 3C Assay for Morphology Visualization (AID 2283025).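 Also: fitted both ways so gain or loss versus DMSO counts.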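 As to AC50: light microscopy image of cell morphology used as background control.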 The following applies: primary human endothelial cells (HUVEC). A digest of the protocol: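 Human umbilical vein endothelial cell morphology was inspected by light microscopy 24 h after chemical dosing; scored bidirectionally relative to DMSO.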
Read-out in assay [6]: Pselectin, SELP (gene 6403)
In words: BSK_4H_Pselectin: BioMAP Diversity Plus: 4H Assay for Pselectin Biomarker Activity (AID 2283026). The following applies: primary human endothelial cells (HUVEC); actives raise or lower the signal. A digest of the protocol:
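Primary human umbilical vein endothelial cells were treated 24 h, and cell-surface P-selectin was then quantified by ELISA. Bidirectional fit versus DMSO; cytotoxicity checked in parallel cultures by SRB total-protein staining.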

A short description of assay [7]: BSK_4H_SRB: Viability Assessment in the BioMAP Diversity Plus: 4H Assay (AID 2283027).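 Also: cells exposed to compound for 24 h before staining.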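 As to AC50: curves fitted both ways versus DMSO so AC50 may be loss or gain.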 Conditions: primary human endothelial cells (HUVEC). A digest of the protocol:
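Human umbilical vein endothelial cells, 24 h after chemical dosing; total protein measured by 0.1% sulforhodamine B staining after 10% TCA fixation, read at 560 nm. Bidirectional fitting against DMSO.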

Assay [8] can be described thus: BSK_BE3C_SRB: Viability Assessment in the BioMAP Diversity Plus: BE3C Assay (AID 2283028).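 As to AC50: fitted both ways so AC50 may mark signal gain or loss versus DMSO.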 Conditions: primary human bronchial epithelial cells. A digest of the protocol: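 Human bronchial epithelial primary cells in confluent culture, 24 h after chemical dosing; total protein by 0.1% SRB staining after 10% TCA fixation, read at 560 nm. Bidirectional fitting versus DMSO baseline.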

Read-out in assay [9]: Urokinase-type plasminogen activator receptor (uPAR), PLAUR (gene 5329)
Put plainly: BSK_4H_uPAR: BioMAP Diversity Plus: 4H Assay for Urokinase-type plasminogen activator receptor (uPAR) Biomarker Activity (AID 2283030). The following applies: primary human endothelial cells (HUVEC); actives raise or lower the signal. Summed up:
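Human umbilical vein endothelial cells in the 4H system, 24 h after chemical dosing. Cell-surface uPAR measured by ELISA, fitted in both directions versus DMSO; cytotoxicity checked by SRB total protein in parallel cultures.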

Read-out in assay [10]: Thrombomodulin, THBD (gene 7056)
Put plainly: BSK_3C_Thrombomodulin: BioMAP Diversity Plus: 3C Assay for Thrombomodulin Biomarker Activity (AID 2283029). The following applies: primary human endothelial cells (HUVEC); actives raise or lower the signal. Summed up: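 Human umbilical vein endothelial cells were exposed to chemicals for 24 h; cell-surface thrombomodulin quantified by ELISA, with bidirectional fitting against DMSO baseline.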

Chain of human Vitamin D Receptor (VDR), VDR (gene 7421) (P11473 whole entry, looked up, the tested form may be a part): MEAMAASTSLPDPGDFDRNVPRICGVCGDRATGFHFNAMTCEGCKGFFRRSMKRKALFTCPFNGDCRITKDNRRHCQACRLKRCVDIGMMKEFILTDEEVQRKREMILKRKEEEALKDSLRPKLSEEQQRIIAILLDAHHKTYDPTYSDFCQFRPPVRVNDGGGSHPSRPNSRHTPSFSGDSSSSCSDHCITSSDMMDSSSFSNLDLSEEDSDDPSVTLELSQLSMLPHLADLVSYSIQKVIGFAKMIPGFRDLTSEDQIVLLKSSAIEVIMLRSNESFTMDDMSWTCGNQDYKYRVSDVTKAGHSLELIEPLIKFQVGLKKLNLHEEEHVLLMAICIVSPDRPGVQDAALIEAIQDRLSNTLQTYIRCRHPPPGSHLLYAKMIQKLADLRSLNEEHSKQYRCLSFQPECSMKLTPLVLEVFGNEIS

Regarding `O=S1OCC2C(CO1)C1(Cl)C(Cl)=C(Cl)C2(Cl)C1(Cl)Cl` (centres undefined), the AC50 in assay [1] was 36 µM (active); in assay [3], 20 µM (active); in assay [4], 36.6 µM (active); in assay [5] it was 16.3 µM (active); in assay [6], 27.3 µM (active); in assay [7], 27.7 µM (active). The AC50 is 20.9 µM (active) in assay [8] and 30.5 µM (active) in assay [9]. Besides, in [2], the call was inactive.
Regarding `CCCN(CCC)c1c([N+](=O)[O-])cc(C(F)(F)F)cc1[N+](=O)[O-]`, the outcome in assay [1], in [4], in [7], in assay [8] and in assay [9] was inactive. Moreover, the figures for the concentration at half-maximal activity (AC50) in [3], in assay [5] and in assay [6] were 24.8 µM (active), 13.7 µM (active) and 36.5 µM (active), respectively.
On to `CCOC1Oc2ccc(OS(C)(=O)=O)cc2C1(C)C` (centres undefined), for which the outcome in assay [1], in assay [4], in [5], in assay [6], in assay [7] and in [8] was inactive. Also, the outcome in [9] was inactive. Besides, the AC50 in assay [3] was 24.1 µM (active).
`Oc1ccc(Cl)cc1Cc1ccccc1`: the AC50 is 36.8 µM (active) [middle of 7 runs] in assay [1]; 24.4 µM (active) [middle of 7 runs] in [3]; 32.8 µM (active) [middle of 7 runs] in assay [4]; 37.9 µM (active) and 14.7 µM (active) and 20 µM (active) in assay [5]; 28.2 µM (active) [middle of 7 runs] in assay [6]; 28.1 µM (active) [middle of 7 runs] in [7]. For the same compound, the concentration at half-maximal activity (AC50) in [8] was 34.7 µM (active) [middle of 5 runs]; in assay [9] it was 34 µM (active) [middle of 7 runs].
On to `CC1(c2ccc(Oc3ccccc3)cc2)OC(=O)N(Nc2ccccc2)C1=O` (centres undefined), for which the half-maximal activity concentration (AC50) in assay [1] was 32.3 µM (active); in assay [3], 28.5 µM (active); in [5], 16.3 µM (active); in assay [6], 31.7 µM (active); in assay [7] it was 20 µM (active); in assay [8], 27.5 µM (active). Besides, the AC50 in [9] is 16.1 µM (active). Moreover, the outcome in assay [4] and in [10] was inactive.
In the case of `CN1CSC(=S)N(C)C1`, the result in assay [1], in assay [4], in assay [7], in [8] and in [9] was inactive. The concentration at half-maximal activity (AC50) is 20 µM (active) in assay [3], 13.2 µM (active) in assay [5] and 6.08 µM (active) in assay [6].
As to `ClC1C(Cl)C(Cl)C(Cl)C(Cl)C1Cl` (centres undefined), the result in assay [1], in [3], in assay [4], in assay [5], in assay [6] and in assay [7] was inactive. Also, the outcome in [8], in assay [10] and in assay [9] was inactive. Further, the concentration at half-maximal activity (AC50) is 18.5 µM (active) and 28.3 µM (active) and 20 µM (active) in [3]; 38.6 µM (active) in assay [5]; 5.2 µM (active) in assay [6]; 20 µM (active) in assay [7].
Consider `CCN(CC)C(=O)SCc1ccc(Cl)cc1`, for which the outcome in assay [1], in assay [2], in assay [3], in [4], in assay [5] and in assay [6] was inactive. Also, the outcome in assay [7], in [8] and in [9] was inactive.
Take `CCCN(CCOc1c(Cl)cc(Cl)cc1Cl)C(=O)n1ccnc1`: the outcome in assay [1], in assay [4], in assay [5] and in assay [9] was inactive. For the same compound, the AC50 in assay [3] was 32 µM (active); in [6], 33.8 µM (active); in assay [7] it was 29.8 µM (active); in [8], 28.9 µM (active); in assay [10], 12 µM (active).
For the compound `COc1cc(OC)nc(NC(=O)NS(=O)(=O)c2cc(NC=O)ccc2C(=O)N(C)C)n1`, the result in [1], in assay [3], in assay [4], in assay [5], in assay [6] and in assay [7] was inactive. The result in [8] and in assay [9] was inactive.
With `COP(=O)(OC)OC=C(Cl)Cl`, the outcome in assay [1], in [3], in assay [4], in assay [7], in [8] and in [10] was inactive. Also, in [9], the outcome was inactive. Also, the half-maximal activity concentration (AC50) in assay [5] is 9.8 µM (active); in assay [6], 16.8 µM (active).
Consider `CCC(C)(NC(=O)c1cc(Cl)c(C)c(Cl)c1)C(=O)CCl` (centres undefined), for which the AC50 in assay [1] was 14.1 µM (active); in [3], 12.2 µM (active); in [4] it was 27 µM (active); in [5], 7.99 µM (active); in assay [6] it was 12 µM (active); in assay [7] it was 27.3 µM (active). Also, the AC50 in [8] is 16.5 µM (active); in [9] it was 26.1 µM (active).
As for `CCOc1nc(NC)nc(NC(=O)NS(=O)(=O)c2ccccc2C(=O)OC)n1`, the result in assay [1], in [3], in assay [4], in [5], in assay [6] and in assay [7] was inactive. In addition, the result in assay [8], in [10] and in [9] was inactive.
With `CNC(=O)Oc1ccccc1OC(C)C`, the result in [1], in assay [3], in [4], in [5], in [6] and in assay [7] was inactive. The outcome in assay [8], in assay [10] and in assay [9] was inactive.

As usually defined, the AC50 is the midpoint of the concentration-response curve, whichever way the signal moves.
